This is an account of results in PubChem BioAssay (Tox21).

Molecules are shown by their SMILES. Several values for one entry are separate records, joined by “and”; a condition that tells them apart may be missing. Equal entries are not always repeated. Inconclusive results are not listed. Some compounds were tested as several samples or in several runs, with calls that do not always agree. Activity calls are given as the source filed them. Unless noted, calls follow the shape of the dose curve; as a rule, active = well fitted curve in the direction sought with a large enough effect in the repeat runs; inconclusive = weak or mixed curves; inactive = no such curve, though single readings can be large; an effect the other way counts as inactive or inconclusive.

Assay [1] has as its system thyroid hormone receptor (rat, GH3 cells). As to the kind of experiment: qHTS assay to identify small molecule agonists of the thyroid receptor (TR) signaling pathway (AID 743066; calls by dose curve; also: potency is read from the fitted curve at half-maximal effect). (In general: Quantitative high-throughput screening tests each substance at several concentrations.)
The nature of assay [2]: qHTS assay to identify small molecule antagonists of the estrogen receptor alpha (ER-alpha) signaling pathway - cell viability counter screen (AID 743074; calls by dose curve;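 also: HEK293 cells carrying ER-alpha-UAS-bla reporter stimulated with 17beta-estradiol; nearly all actives have a fitted effect of over 45% in size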; also: potency is read from the fitted curve at half-maximal effect).
The nature of assay [3]: qHTS assay to identify small molecule antagonists of the estrogen receptor alpha (ER-alpha) signaling pathway using the BG1 cell line - cell viability counter screen (AID 743081).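 Also: compound given together with 17beta-estradiol as the ER stimulus; nearly all actives have a fitted effect of over 45% in size.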 Also: potency is read from the fitted curve at half-maximal effect.
For another assay, the target named is Aromatase (Homo sapiens) (UniProt P11511). Put plainly: qHTS assay to identify aromatase inhibitors (AID 743083). Also: nearly all actives have a fitted effect of over 55% in size. Also: potency is read from the fitted curve at half-maximal effect.
Chain of Aromatase (Homo sapiens) (P11511 whole entry, looked up): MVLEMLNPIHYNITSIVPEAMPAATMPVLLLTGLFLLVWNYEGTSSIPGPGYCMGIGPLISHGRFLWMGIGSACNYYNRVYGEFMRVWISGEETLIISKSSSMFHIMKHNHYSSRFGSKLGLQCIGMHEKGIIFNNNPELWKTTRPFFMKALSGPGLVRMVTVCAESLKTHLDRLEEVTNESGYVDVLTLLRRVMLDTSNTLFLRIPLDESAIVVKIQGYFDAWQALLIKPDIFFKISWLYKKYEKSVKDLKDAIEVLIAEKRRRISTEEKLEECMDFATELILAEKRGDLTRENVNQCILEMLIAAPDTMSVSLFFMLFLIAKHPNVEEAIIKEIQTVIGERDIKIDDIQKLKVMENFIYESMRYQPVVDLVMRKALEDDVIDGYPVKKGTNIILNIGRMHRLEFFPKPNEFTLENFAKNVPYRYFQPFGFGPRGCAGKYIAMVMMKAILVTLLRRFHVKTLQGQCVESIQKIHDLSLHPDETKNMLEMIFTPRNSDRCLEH
Assay [4] in a line: qHTS assay to identify aromatase inhibitors - cell viability counter screen (AID 743084).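 Also: cells stimulated with testosterone during compound exposure; nearly all actives have a fitted effect of over 55% in size.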 Also: potency is read from the fitted curve at half-maximal effect.
Assay [5] has as its target Aryl hydrocarbon receptor (Homo sapiens) (UniProt P35869). As to the kind of experiment: qHTS assay to identify small molecule that activate the aryl hydrocarbon receptor (AhR) signaling pathway (AID 743085). Also: nearly all actives have a fitted effect of over 15% in size. Also: potency is read from the fitted curve at half-maximal effect. A digest of the protocol:
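HepG2 cells (HG2L7.5c1) stably carrying a firefly luciferase reporter driven by 20 dioxin responsive elements were exposed to compound for 24 h at 37C after a 5 h settling period; luminescence rise (ONE-Glo) indicated activation.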

For assay [6], the target named is Estrogen receptor (Homo sapiens) (UniProt P03372). As to the kind of experiment: qHTS assay to identify small molecule antagonists of the estrogen receptor alpha (ER-alpha) signaling pathway (AID 743069; active = well fitted curve in the direction sought with a large enough effect in the signal ratio in the repeat runs, not every such curve was filed as active; the % refers to the signal ratio). A digest of the protocol:
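A 17beta-estradiol challenge was applied right after compound transfer to ER-alpha-UAS-bla HEK293 cells previously kept in charcoal-stripped serum. Plates stood 18 hr at 37C and 5% CO2; fluorescence was read following 2 hr FRET substrate loading at room temperature.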

For assay [7] the target is unchanged. Put plainly: qHTS assay to identify small molecule agonists of the estrogen receptor alpha (ER-alpha) signaling pathway (AID 743075; calls by dose curve;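 also: HEK293 GripTite cells with ER-alpha and UAS-driven beta-lactamase reporter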).
Assay [8] shares this target. As to the kind of experiment: qHTS assay to identify small molecule agonists of the estrogen receptor alpha (ER-alpha) signaling pathway using the BG1 cell line (AID 743079). Also: nearly all actives have a fitted effect of over 20% in size.

Chain of Aryl hydrocarbon receptor (Homo sapiens) (P35869 whole entry, looked up): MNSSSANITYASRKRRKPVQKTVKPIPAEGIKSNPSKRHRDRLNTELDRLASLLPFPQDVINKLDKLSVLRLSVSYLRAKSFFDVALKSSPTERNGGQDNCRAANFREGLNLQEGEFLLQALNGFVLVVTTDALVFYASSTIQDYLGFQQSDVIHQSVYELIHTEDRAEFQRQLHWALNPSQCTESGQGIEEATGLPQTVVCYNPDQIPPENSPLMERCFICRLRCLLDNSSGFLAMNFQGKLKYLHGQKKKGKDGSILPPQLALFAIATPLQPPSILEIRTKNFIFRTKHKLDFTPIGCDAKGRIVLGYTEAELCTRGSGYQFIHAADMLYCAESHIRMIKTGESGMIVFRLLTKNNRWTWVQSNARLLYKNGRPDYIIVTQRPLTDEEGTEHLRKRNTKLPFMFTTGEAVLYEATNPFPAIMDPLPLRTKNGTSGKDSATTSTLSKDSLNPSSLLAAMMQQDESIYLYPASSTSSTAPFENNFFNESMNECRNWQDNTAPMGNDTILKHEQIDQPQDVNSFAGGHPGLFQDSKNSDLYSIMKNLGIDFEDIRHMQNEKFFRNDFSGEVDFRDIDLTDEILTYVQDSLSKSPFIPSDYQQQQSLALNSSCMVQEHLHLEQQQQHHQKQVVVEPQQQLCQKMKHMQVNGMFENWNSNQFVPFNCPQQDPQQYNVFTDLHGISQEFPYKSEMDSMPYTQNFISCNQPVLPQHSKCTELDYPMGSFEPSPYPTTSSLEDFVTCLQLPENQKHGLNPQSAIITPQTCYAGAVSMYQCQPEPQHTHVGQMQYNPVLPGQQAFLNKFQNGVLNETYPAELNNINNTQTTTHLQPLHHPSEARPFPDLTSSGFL
Chain of Estrogen receptor (Homo sapiens) (P03372 whole entry, looked up): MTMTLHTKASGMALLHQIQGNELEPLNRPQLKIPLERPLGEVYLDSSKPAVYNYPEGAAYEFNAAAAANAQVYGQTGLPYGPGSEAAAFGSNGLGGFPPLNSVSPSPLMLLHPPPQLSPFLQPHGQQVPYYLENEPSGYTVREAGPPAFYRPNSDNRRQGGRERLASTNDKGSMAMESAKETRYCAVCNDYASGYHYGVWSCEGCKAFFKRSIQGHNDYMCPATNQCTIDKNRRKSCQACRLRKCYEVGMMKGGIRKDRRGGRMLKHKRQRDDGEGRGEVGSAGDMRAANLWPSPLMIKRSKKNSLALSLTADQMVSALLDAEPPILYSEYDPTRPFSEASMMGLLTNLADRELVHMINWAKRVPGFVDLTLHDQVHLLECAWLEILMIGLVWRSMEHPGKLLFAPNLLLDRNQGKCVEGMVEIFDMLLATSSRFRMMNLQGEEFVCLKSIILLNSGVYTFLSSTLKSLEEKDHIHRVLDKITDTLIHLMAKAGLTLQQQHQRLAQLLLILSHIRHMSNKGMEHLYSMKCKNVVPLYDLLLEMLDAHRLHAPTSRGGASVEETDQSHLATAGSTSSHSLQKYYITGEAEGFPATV

For `O=P(O)(O)O`, the Potency result (in assay [1]; in [2]; in assay [3]; with Aromatase (Homo sapiens); in [4]; in assay [5]) was “inactive” in each case.
In the case of `CCCCCCCCCC(=O)OC`, the Potency entry (in assay [1]; in [2]; in [3]; in the assay with Aromatase (Homo sapiens); in [4]; in [5]) was “inactive” in each case.
For `CC(C)=CCC/C(C)=C\CO`, in assay [1], the Potency is 24.5 µM (active) and inactive. The Potency result in assay [2], in [3], in [4] and in assay [5] was “inactive” throughout.
With `O=c1oc(=O)c2cc3c(=O)oc(=O)c3cc12`, the Potency entry (in assay [1]; in [2]; in assay [3]; with Aromatase (Homo sapiens); in assay [4]; in assay [5]) was “inactive” in each case.
Turning to `CN(C)c1nc(N(C)C)nc(N(C)C)n1`, the Potency entry in [2] and in assay [3] was “inactive” in each case.
Take `O=C(c1ccc(OCCN2CCCCC2)cc1)c1c(-c2ccc(O)cc2)sc2cc(O)ccc12`: the Potency result in assay [1] and in [5] was “inactive” in each case. In addition, the Potency in assay [2] is 23.9 µM (active) and 49 µM (active) and 54.9 µM (active); in assay [3], 8.41 µM (active) and 10.9 µM (active) and 13.7 µM (active); with Aromatase (Homo sapiens) it was 11.9 nM (active) and 3.9 nM (active) and 4.3 nM (active); in [4], 29.8 µM (active) and 34.4 µM (active).
`CC(C)OC(=O)C(C)(C)Oc1ccc(C(=O)c2ccc(Cl)cc2)cc1`: the Potency result in [6], in [2], in assay [7], in assay [8], in assay [3] and in [5] was “inactive” in each case. Further, the Potency entry with Aromatase (Homo sapiens) was “inactive and 68.6 µM (active)”.
On to `NC=O`, for which the Potency entry (in assay [1]; in assay [3]; in the assay with Aromatase (Homo sapiens); in [4]; in [5]) was “inactive” throughout.
As to `CCOCCOCCO`, the Potency entry (in assay [1]; in assay [2]; in [3]; with Aromatase (Homo sapiens); in assay [4]; in assay [5]) was “inactive” throughout.
Consider `CC(C)CC(C)(O)C#CC(C)(O)CC(C)C` (stereo not drawn), for which the Potency result in assay [1], in assay [2], in [3], in [4] and in assay [5] was “inactive” in each case.
As for `Nc1ccc(S(=O)(=O)Nc2cnc3ccccc3n2)cc1`, the Potency result (in assay [1]; in assay [2]; in assay [3]; with Aromatase (Homo sapiens); in [4]; in assay [5]) was “inactive” each time.
Regarding `CC(=O)C1(C)CC2=C(CCCC2(C)C)CC1C` (stereo not drawn), the Potency entry (in [1]; in [2]; in [3]; in the assay with Aromatase (Homo sapiens); in [4]; in [5]) was “inactive” throughout.
With `Cc1c(OCC(F)(F)F)ccnc1CS(=O)c1nc2ccccc2[nH]1` (stereo not drawn), the Potency entry (in [2]; in assay [3]; with Aromatase (Homo sapiens); in [4]) was “inactive” in each case. Besides, the Potency in [5] is 4.22 µM (active) and 19.3 µM (active).
With `CCCCc1oc2ccccc2c1C(=O)c1cc(I)c(OCCN(CC)CC)c(I)c1`, the Potency entry in assay [6], in assay [7], in assay [8] and in [3] was “inactive” throughout. Also, the Potency result is “inactive and 43.6 µM (active)” in the assay with Aromatase (Homo sapiens); “inactive and 43.6 µM (active)” in assay [4].
Regarding `O=C(Nc1ccc([N+](=O)[O-])cc1Cl)c1cc(Cl)ccc1O`, the Potency entry in assay [7], in assay [3] and in assay [4] was “inactive” throughout. In addition, the Potency result was “inactive and 1.93 µM (active)” with Aromatase (Homo sapiens); 211 nM (active) in assay [5].
Take `CCCCC/C=C/C=C/C=O`: the Potency result (in [1]; in assay [2]; in assay [3]; with Aromatase (Homo sapiens); in [4]; in [5]) was “inactive” throughout.
